Experimental findings from PubChem BioAssay are described below.

Results filed as inconclusive are left out. Calls of active or inactive are those of the source. Unless noted, cut-off not given; nearly all actives show AC50 up to about 30 µM.

The first experiment can be described thus: growth inhibition of DIPG glioma cells, dose response, cell-based, SU-DIPG-IV, MIPE4.0, CellTiter-Glo, qHTS (AID 1347063).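 Further: compound exposure lasted 48 hours before the viability readout.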 Particulars: SU-DIPG-IV viability, CellTiter-Glo ATP luminescence.
Take `NC(=O)c1ccc(-c2nc(-c3ccc4c(c3)OCO4)c(-c3ccccn3)[nH]2)cc1`: the molecule was called inactive.
Consider `COc1cc2ncn(-c3cc(OCc4ccccc4S(C)(=O)=O)c(C#N)s3)c2cc1OC`, for which the molecule was called inactive.
As for `Cn1cc(/C=C2\C(=O)Nc3cccnc32)c2ccccc21`, the outcome was inactive.
The term AC50 denotes the concentration at which the activity in the assay is half-maximal. Take `CN(C)CCOc1ccc(-c2nc(-c3ccc4c(c3)CC/C4=N\O)c(-c3ccncc3)[nH]2)cc1`: the concentration at half-maximal activity (AC50) is 13.2 µM (active).
With `Cn1cc(C2=C(c3c4n(c5ccccc35)CCC(CN)C4)C(=O)NC2=O)c2ccccc21` (stereo not drawn), the AC50 was 18.7 µM (active).

A further experiment can be described thus: growth inhibition of DIPG glioma cells, dose response, cell-based, SU-DIPG-XIII, MIPE5.0, CellTiter-Glo, qHTS (AID 1347064; cut-off not given, nearly all actives have AC50 up to about 23 µM;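 on AC50: cells exposed to compound for 48 hours before the viability read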). Particulars: SU-DIPG-XIII viability, CellTiter-Glo ATP luminescence. A general note: Cellular ATP, detected with luciferase, serves as a proxy for viable cell number.
For `Cn1cc(/C=C2\C(=O)Nc3cccnc32)c2ccccc21`, the AC50 is 8.33 µM (active).
For `Cn1c(=O)c(Oc2ccc(F)cc2F)cc2cnc(NC3CCOCC3)nc21`, the molecule was called inactive.
On to `COc1ccc(-c2oc3ncnc(N)c3c2-c2ccc(NC(=O)Nc3cc(C(F)(F)F)ccc3F)cc2)cc1`, for which the AC50 was 3.72 µM (active).

The next experiment can be described thus: viability loss in pontine glioma line – cell-based, SU-DIPG-XXV, MIPE5.0, CellTiter-Glo, qHTS, dose response (AID 1347065; cut-off not given, nearly all actives have AC50 up to about 26 µM;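 further: cells exposed to compound for 48 hours before ATP readout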). The conditions noted are these: CellTiter-Glo ATP luminescence.
`NC(=O)c1ccc(-c2nc(-c3ccc4c(c3)OCO4)c(-c3ccccn3)[nH]2)cc1`: the result was inactive.
On to `O=C1NC(=O)C(c2c[nH]c3ccccc23)=C1c1c[nH]c2ccccc12`, for which the AC50 is 18.6 µM (active).
Regarding `COc1cc2ncn(-c3cc(OCc4ccccc4S(C)(=O)=O)c(C#N)s3)c2cc1OC`, the molecule was classed as inactive.
`Cn1cc(/C=C2\C(=O)Nc3cccnc32)c2ccccc21`: the AC50 is 9.34 µM (active).
Turning to `Cn1c(=O)c(Oc2ccc(F)cc2F)cc2cnc(NC3CCOCC3)nc21`, the call was inactive.
Consider `COc1ccc(-c2oc3ncnc(N)c3c2-c2ccc(NC(=O)Nc3cc(C(F)(F)F)ccc3F)cc2)cc1`, for which the half-maximal activity concentration (AC50) was 1.66 µM (active).
With `COc1ccc(COc2ccc(Cc3cnc(N)nc3N)cc2OC)cc1`, the result was inactive.
`Cn1cc(C2=C(c3c4n(c5ccccc35)CCC(CN)C4)C(=O)NC2=O)c2ccccc21` (stereo not drawn): the outcome was inactive.

A further experiment can be described thus: SU-DIPG-VI glioma cell viability, MIPE4.0 library, CellTiter-Glo luminescence, qHTS (AID 1347066).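 Further: cells exposed to compound for 48 hours before readout.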 Particulars: CellTiter-Glo ATP luminescence.
In the case of `CCn1c(-c2nonc2N)nc2cnc(Oc3cccc(NC(=O)c4ccc(OCCN5CCOCC5)cc4)c3)cc21`, the outcome was inactive.
With `NC(=O)c1ccc(-c2nc(-c3ccc4c(c3)OCO4)c(-c3ccccn3)[nH]2)cc1`, the call was inactive.
Same read-out and setting: in the case of `COc1cc2ncn(-c3cc(OCc4ccccc4S(C)(=O)=O)c(C#N)s3)c2cc1OC` it was “inactive”; in that of `Cn1cc(/C=C2\C(=O)Nc3cccnc32)c2ccccc21`, “inactive”.
Same read-out and setting: the same measure for `Cn1c(=O)c(Oc2ccc(F)cc2F)cc2cnc(NC3CCOCC3)nc21`: “inactive”.
Regarding `CN(C)CCOc1ccc(-c2nc(-c3ccc4c(c3)CC/C4=N\O)c(-c3ccncc3)[nH]2)cc1`, the AC50 was 11.8 µM (active).
With `Cn1cc(C2=C(c3c4n(c5ccccc35)CCC(CN)C4)C(=O)NC2=O)c2ccccc21` (stereo not drawn), the AC50 is 23.5 µM (active).
